Assay results reported in PubChem BioAssay AID651818 (Broad Institute, 2012).
Potency and affinity values are given separately. Records with an inconclusive call do not appear. Where a call stands in place of a potency, no number is given. Active and inactive are the calls of the source. Rule as the data show it: inconclusive = activity change below about -55%; inactive = above that.

assay: intracellular Trypanosoma cruzi inhibitors in host cells – cell-based, plate reader, cherry-pick samples, set 3, dose response (AID 651818); conditions: series mostly up to 10 µM

SMILES | outcome
Cc1ccc(S(=O)(=O)Nc2cccc3c2O[C@H](CN(C)CC2CCCCC2)[C@@H](C)CN([C@H](C)CO)C3=O)cc1 | inactive
C[C@H](CO)N1C[C@H](C)[C@@H](CN(C)S(=O)(=O)c2ccc(Cl)cc2)Oc2c(NC(=O)c3cnccn3)cccc2C1=O | inactive
C[C@@H]1CN([C@@H](C)CO)C(=O)c2cccc(NC(=O)c3ccncc3)c2O[C@@H]1CN(C)C | inactive
Cc1ccc(S(=O)(=O)Nc2cccc3c2O[C@H](CN(C)C(=O)NC(C)C)[C@@H](C)CN([C@H](C)CO)C3=O)cc1 | inactive
C[C@H]1CN([C@@H](C)CO)C(=O)c2cccc(NC(=O)c3ccncc3)c2O[C@@H]1CN(C)S(=O)(=O)c1ccccc1 | inactive
Cc1cc(C(=O)Nc2cccc3c2O[C@@H](CN(C)C(=O)Nc2ccccc2)[C@@H](C)CN([C@H](C)CO)C3=O)n(C)n1 | inactive
Cc1noc(C)c1S(=O)(=O)Nc1cccc2c1O[C@@H](CN(C)CC1CC1)[C@@H](C)CN([C@H](C)CO)C2=O | inactive
C[C@@H]1CN([C@H](C)CO)C(=O)c2cccc(NS(=O)(=O)c3cn(C)cn3)c2O[C@@H]1CN(C)Cc1ccncc1 | inactive
C[C@@H]1CN([C@@H](C)CO)C(=O)c2cccc(NS(=O)(=O)c3cn(C)cn3)c2O[C@H]1CN(C)C(=O)Nc1ccc(F)cc1 | inactive
C[C@@H]1CN([C@@H](C)CO)C(=O)c2cccc(N(C)C)c2O[C@H]1CN(C)Cc1ccc2c(c1)OCO2 | inactive
CC(C)NC(=O)Nc1cccc2c1O[C@@H](CN(C)Cc1ccc(C(F)(F)F)cc1)[C@@H](C)CN([C@H](C)CO)C2=O | inactive
